Data on 14 compounds can be found in PubChem BioAssay (NCATS).

SMILES strings stand for the structures. “And” between values parts separate entries of the source, which are not always exact repeats. Equal values may be shown once. A number with no mark means an inactive call. Records with an inconclusive call do not appear. The source made the active and inactive calls. Unless noted, the call rests on the fitted dose curve; in most records, active means well fitted curve in the direction sought with a large enough effect; inconclusive means small, poorly fitted or top-dose-only effect, or another doubt; inactive means no such curve, though single readings can be large; an effect the other way counts as inactive or inconclusive. Some results are limits rather than exact numbers.

A short description of test [1]: Cell Viability - BJ (AID 421; calls by dose curve;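 further: potency means the concentration at half of the fitted maximal effect; cells exposed to compound for 40 hours at 37 °C before readout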). As to conditions: BJ fibroblast viability, qHTS. The essentials:
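Quantitative HTS: ATP depletion in BJ cells after 40 hr compound exposure in complete culture medium, detected with CellTiter-Glo; AC50 from standard Hill fits.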
Background: qHTS replaces the single test concentration by a dilution series.

A short description of test [2]: Cell Viability - Jurkat (AID 426;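 active means dose-dependent loss of cell ATP signal giving a full or clear fitted curve, ranked by lower potency value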; further: potency means the concentration at half of the fitted maximal effect). As to conditions: qHTS. The essentials:
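Cells of the human T-cell leukemia line Jurkat (E6-1) are seeded at 5000 per well, treated with compound across a concentration range for 40 hours at 37 °C, then lysed with CellTiter-Glo; luminescence reports ATP.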

The nature of test [3]: Cell Viability - Hek293 (AID 427;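 active means compounds whose dose-response curve shows a full or clear partial loss of cell viability, called from curve shape rather than a numeric limit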;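 further: potency means the concentration at half of the fitted maximal effect; cells exposed to compound for 40 hours at 37 °C before reading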). Conditions: qHTS. The essentials: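 AC50 values derive from Hill-modelled concentration-response of ATP-based luminescence, normalized between DMSO-only and 100 uM tamoxifen controls. Cells were exposed in complete culture medium for 40 hr at 37 °C before detection.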
Test [4] is described as follows: Cell Viability - HepG2 (AID 433; calls by dose curve;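 further: potency means the concentration at half of the fitted maximal effect; potency for ATP loss meaning cytotoxicity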). As to conditions: qHTS. The essentials:
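Cytotoxicity is scored as loss of intracellular ATP in HepG2 cells exposed to compounds for 40 h. Concentration-response curves, normalized to DMSO and 100 uM tamoxifen, give AC50 values.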

Test [5] in a line: Cell Viability - MRC5 (AID 434; calls by dose curve;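 further: potency means the concentration at half of the fitted maximal effect; potency reflects cytotoxicity seen as loss of intracellular ATP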). Conditions: MRC5 lung fibroblast viability, qHTS. Put shortly: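 ATP luminescence read-out (CellTiter-Glo, 20 min RT) after 40 hr, 37 °C compound exposure of 1500 MRC5 cells/well. Data normalized to DMSO (basal) and 100 uM tamoxifen (100% inhibition); AC50 from standard Hill equation.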
Test [6] can be described thus: Cell Viability - SK-N-SH (AID 435; calls by dose curve;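 further: potency means the concentration at half of the fitted maximal effect; compound exposure lasted 40 h at 37 °C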). Conditions: SK-N-SH neuroblastoma cell viability qHTS. Put shortly:
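Cells seeded at 1500 per well and incubated 5 hr at 37 °C. Compound added, then 40 hr at 37 °C. CellTiter-Glo added, 20 min at room temperature, luminescence read.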

The target in test [7] is Mitogen-activated protein kinase 10 (Mus musculus) (UniProt Q61831). Description: JNK3 AlphaScreen Assay (AID 530; active means well fitted curve in either direction with a large enough effect, not every such curve was filed as active;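 further: kinase came from lysate of stimulated human HepG2 cells; signal reports phosphorylation of biotinylated GST-cJun 1-79 at Ser73 with 10 µM ATP; on the % scale 0 is the no-effect control and ±100 the full control effect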). As to conditions: JNK3 lysate, c-Jun phosphorylation; series mostly up to 57.1 µM. Put shortly:
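Activity was read by AlphaScreen after JNK3-containing HepG2 lysate (cytokine pre-activated) phosphorylated biotinylated GST-cJun with 10 uM ATP at room temperature. Phospho-Ser73 cJun antibody with Protein-A acceptor beads provided detection.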
For orientation: Alpha assays give light when donor and acceptor beads are brought close together.

Test [8] in a line: Cell Viability - N2a (AID 540).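 Further: plate controls were DMSO alone for no effect and tamoxifen control for full effect; nearly all actives have a fitted effect of over 45% in size.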 Conditions: N2a mouse neuroblastoma cell viability; at 92.2 µM (top of the series). Put shortly: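 Cytotoxicity was scored as loss of cellular ATP in N2a cells, a mouse neuroblastoma line. Compounds are applied in a qHTS concentration series for 40 hr at 37 °C.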
A short description of test [9]: Cell Viability - NIH 3T3 (AID 541).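 Further: plate controls were DMSO alone for no effect and tamoxifen positive control for full effect; nearly all actives have a fitted effect of over 25% in size.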 As to conditions: NIH 3T3 cell viability, qHTS; activity change, negative = cytotoxicity: at 92.2 µM (top of the series). Put shortly:
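Cells seeded at 1000/well, rested 5 hr at 37 °C, then dosed and incubated 40 hr at 37 °C. CellTiter-Glo added, 20 min room temperature, luminescence read. AC50 by Hill fit.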

Test [10] can be described thus: Cell Viability - HUV-EC-C (AID 542). Further: on the % scale 0 is the no-effect control and ±100 the full control effect; nearly all actives have a fitted effect of over 35% in size. As to conditions: HUV-EC-C endothelial cell viability, qHTS; series mostly up to 92.2 µM. Put shortly: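 Cells were seeded at 1000 per well and incubated 5 hr at 37 °C before compound addition. After 40 hr at 37 °C, CellTiter-Glo reagent was added for 20 min and luminescence read. AC50 values came from Hill-equation modelling.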

Test [11] is described as follows: Cell Viability - H-4-II-E (AID 543). Further: nearly all actives have a fitted effect of over 35% in size. Further: potency means the concentration at half of the fitted maximal effect. Conditions: H-4-II-E rat hepatoma viability; series mostly up to 92.2 µM. Put shortly: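 Cells seeded at 1500 per well and rested 5 hr; compounds added; 40 hr incubation at 37 °C; CellTiter-Glo added, 20 min at room temperature; luminescence read. Hill-equation fits gave AC50.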
Test [12] can be described thus: Cell Viability - Renal Proximal Tubule (AID 545).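 Further: 0% = DMSO only and -100% = 100 µM tamoxifen; nearly all actives have a fitted effect of over 40% in size.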 As to conditions: renal proximal tubule cells viability, primary cells of rat origin; at 91.7 µM (top of the series). Put shortly: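 Cytotoxicity is scored as a concentration-dependent drop in cellular ATP in primary rat renal proximal tubule cells exposed for 40 hr. AC50 derives from Hill modelling.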
The nature of test [13]: Cell Viability - Mesenchymal (AID 546).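 Further: cells exposed to compound for 40 hours before reading; 0% = DMSO only and -100% = 100 µM tamoxifen.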 Conditions: mesenchymal cells viability, qHTS; series mostly up to 91.7 µM. The essentials:
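Human renal mesenchymal cells (glomerulus-derived), 1000 cells/well, 5 hr 37 °C pre-incubation; compound 40 hr, 37 °C; CellTiter-Glo, 20 min RT; luminescence; AC50 via Hill equation.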

Test [14] concerns the target Glucocorticoid receptor (Homo sapiens) (UniProt P04150). In words: GR-GFP Redistribution (AID 450;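 active means compounds whose dose series gives a full or clear partial fitted curve of increased nuclear translocation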; further: potency means the concentration at half of the fitted maximal effect). As to conditions: U2OS GR-GFP nuclear translocation, laser cytometry, 2 h.
For test [15] the target is unchanged. Description: GR-EFC Redistribution (AID 451; calls by dose curve; further: potency means the concentration at half of the fitted maximal effect). As to conditions: CHO-K1 GR-EFC translocation, beta-gal luminescence, 2 h. Put shortly:
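CHO-K1 cells expressing nuclear EA and GR-ED fragments of b-gal; compounds titrated up to 46 uM final, 2 h at 37 C. GR nuclear translocation read as complemented b-gal luminescence after 1 h RT detection.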

Sequence of Glucocorticoid receptor (Homo sapiens) (P04150 whole entry, looked up): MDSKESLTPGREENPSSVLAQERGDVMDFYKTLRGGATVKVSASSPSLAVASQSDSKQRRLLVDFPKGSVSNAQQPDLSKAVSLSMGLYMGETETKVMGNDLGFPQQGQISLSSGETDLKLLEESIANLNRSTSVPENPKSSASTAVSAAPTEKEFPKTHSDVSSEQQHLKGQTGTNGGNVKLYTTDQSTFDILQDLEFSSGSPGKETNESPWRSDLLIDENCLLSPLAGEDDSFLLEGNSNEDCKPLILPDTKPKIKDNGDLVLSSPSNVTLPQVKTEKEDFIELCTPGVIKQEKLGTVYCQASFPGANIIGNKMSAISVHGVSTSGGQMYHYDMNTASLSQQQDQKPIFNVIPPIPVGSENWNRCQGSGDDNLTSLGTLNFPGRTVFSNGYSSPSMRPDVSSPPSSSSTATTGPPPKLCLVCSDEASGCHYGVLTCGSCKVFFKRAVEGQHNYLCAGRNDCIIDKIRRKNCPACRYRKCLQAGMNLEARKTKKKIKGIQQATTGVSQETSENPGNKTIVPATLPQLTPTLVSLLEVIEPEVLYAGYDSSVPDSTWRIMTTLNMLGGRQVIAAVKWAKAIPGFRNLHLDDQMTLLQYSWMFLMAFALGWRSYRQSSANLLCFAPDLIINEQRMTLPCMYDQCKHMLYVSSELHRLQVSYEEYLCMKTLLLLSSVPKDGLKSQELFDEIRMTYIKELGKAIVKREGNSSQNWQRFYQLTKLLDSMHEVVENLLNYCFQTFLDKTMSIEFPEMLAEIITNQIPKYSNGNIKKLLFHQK

`Nc1ncnc2c1ncn2[C@H]1CC[C@@H](CO)O1`: the Potency in test [1], in [2], in test [3], in test [4], in test [5] and in test [6] was over 92 µM each time. Also, the outcome in [7] and in test [13] was inactive. The values for the activity change, negative = cytotoxicity in test [8], in test [9] and in test [12] were 6.32%, 7.1% and 2.7%, respectively. For the same compound, the Potency entry in [10] and in [11] was “inactive” in each case.

With `c1ccc2ccccc2c1`, the Potency in test [1], in test [2], in [3], in test [4], in test [5] and in [6] was over 92 µM throughout. Further, the compound was classed as inactive in [7] and in test [13]. In addition, the activity change, negative = cytotoxicity is 6.48% in test [8], 0.772% in [9] and 1.8% in test [12]. Further, the Potency entry in [10] and in [11] was “inactive” throughout.

As to `Oc1cccc(O)c1O`, the Potency in test [4] and in [5] was over 92 µM each time. In [7], the compound was classed as inactive. Also, the activity change, negative = cytotoxicity is -18.3% in test [8] and -27.7% in [12]. The Potency result in test [10] and in [11] was “inactive” each time.

Take `CCCCO`: the Potency in [1], in test [2], in test [3], in [4], in test [5] and in test [6] was over 92 µM in each case. In addition, the compound was classed as inactive in test [7] and in test [13]. Also, the activity change, negative = cytotoxicity is -5.68% and -4.88% in test [8]; -12.4% and 2.4% in test [9]; -5.24% and 3.29% in [12]. Moreover, the Potency entry in test [10] and in test [11] was “inactive” in each case.

Take `CC[C@H]1OC(=O)[C@H](C)[C@@H](O[C@H]2C[C@@](C)(OC)[C@@H](O)[C@H](C)O2)[C@H](C)[C@@H](O[C@@H]2O[C@H](C)C[C@H](N(C)C)[C@H]2O)[C@](C)(O)C[C@@H](C)CN(C)[C@H](C)[C@@H](O)[C@]1(C)O`: the Potency in test [1], in test [3], in test [4] and in test [5] was over 92 µM throughout. Also, the result in test [7] and in test [13] was inactive. Moreover, the values for the activity change, negative = cytotoxicity in test [8], in test [9] and in test [12] were -23.6%, -19.1% and -18.1%, respectively. Moreover, in [11], the Potency entry is “inactive”.

Consider `O=P(O)(O)O`, for which the Potency in test [1], in [2], in test [3], in test [4], in [5] and in test [6] was over 92 µM each time. In addition, the compound was called inactive in test [7] and in test [13]. Besides, the activity change, negative = cytotoxicity is -12.4% in test [8], -8.72% in test [9] and -7.24% in test [12]. The Potency result in test [10] and in test [11] was “inactive” each time.

In the case of `CCCCC`, the Potency in test [1], in [2], in [3], in test [4], in [5] and in [6] was over 92 µM in each case. In addition, the outcome in test [7] and in test [13] was inactive. The activity change, negative = cytotoxicity was 6.23% in [8], -10.6% in [9] and 5.08% in test [12]. For the same compound, the Potency result in test [10] and in test [11] was “inactive” in each case.

Consider `CC1=CCC2CC1C2(C)C` (centres undefined), for which the Potency in [1], in [2], in test [3], in [4], in test [5] and in [6] was over 92 µM each time. The outcome in [7] and in test [13] was inactive. Further, the activity change, negative = cytotoxicity in test [8] is 4.74%; in [9], -3.47%; in [12], 2.31%. In addition, the Potency result in test [10] and in [11] was “inactive” throughout.

For the compound `CC/C=C\C/C=C\C/C=C\CCCCCCCC(=O)O`, the Potency in test [1], in [3], in [4], in test [5] and in test [6] was over 92 µM in each case. Further, the result in test [7] and in test [13] was inactive. In addition, the activity change, negative = cytotoxicity was -20.9% in test [8], -137% (active) in test [9] and -15.2% in test [12]. The Potency entry in test [10] and in [11] was “inactive” in each case.

On to `COC(=O)c1ccccc1O`, for which the Potency in test [1], in [2], in test [3], in [4], in [5] and in [6] was over 92 µM in each case. Also, the compound was classed as inactive in test [7] and in test [13]. Besides, the figures for the activity change, negative = cytotoxicity in test [8], in [9] and in [12] were 0.567%, 6.05% and -0.7%, respectively. Moreover, the Potency result in test [10] and in test [11] was “inactive” each time.

For the compound `C/C=C/C=C/C(=O)O`, the Potency in test [1], in test [2], in test [3], in [4], in [5] and in test [6] was over 92 µM throughout. Also, the compound was classed as inactive in [7] and in [13]. The activity change, negative = cytotoxicity was -0.963% in test [8], 8.21% in test [9] and -2.27% in [12]. Moreover, the Potency entry in test [10] and in [11] was “inactive” throughout.

`O=c1n(CC2CO2)c(=O)n(CC2CO2)c(=O)n1CC1CO1` (centres undefined): the Potency in test [1] is 30.6 µM (active); in [2], 14.7 µM (active); in test [5] it was 51.4 µM (active); in [11], 39.8 µM (active). The activity change, negative = cytotoxicity in test [9] is -138% (active); in test [12], -90% (active).

On to `C[C@@](Cc1ccc(O)c(O)c1)(NN)C(=O)O`, for which the Potency in test [14] and in test [15] was over 46 µM each time.

Turning to `[O-][N+](=Nc1ccccc1)c1ccccc1`, the Potency in [1], in test [2], in test [3], in test [4], in test [5] and in test [6] was over 92 µM throughout. The compound was classed as inactive in test [7] and in [13]. Moreover, the activity change, negative = cytotoxicity was 4.21% in test [8], -5.77% in test [9] and -0.723% in [12]. Moreover, the Potency result in test [10] and in test [11] was “inactive” in each case.
